# Assay results from PubChem BioAssay (Tox21).
# “And” between values parts separate entries of the source, which are not always exact repeats. Identical values can stand only once. The source made the active and inactive calls. Entries that show only a call come without a potency. Calls come from the whole dose curve; as a rule, active = well fitted curve in the direction sought with a large enough effect in the repeat runs; inconclusive = weak or mixed curves; inactive = flat fitted curve, though single readings scatter.
# Assay: qHTS assay to test for compound auto fluorescence at 590 nm (red) in HEK293 cell free culture (AID 720683); note: potency is the fitted concentration of half-maximal effect
# Conditions: cell-free medium autofluorescence, Ex540/Em590 red; series mostly up to 91.3 µM; fluorescence, % of fluorescent control: at the top concentration
# Method in brief: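 Tox21 10K library compounds were pinned into cell-free DMEM with 10% FBS and fluorescence was read at excitation 540 nm. Activity is expressed as Rose Bengal sodium equivalency.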
# Tags give direction and shape of the fitted curve or compound fluorescence and quenching.
SMILES,Potency,"fluorescence, % of fluorescent control"
Cc1cn([C@H]2C=C[C@@H](CO)O2)c(=O)[nH]c1=O,inactive,
O=C(O)CC(O)C(=O)O (centres undefined),inactive,
CCCCCCCCCCCC[N+](C)(C)Cc1ccccc1,inactive,
COc1ccc(C(Cl)=C(c2ccc(OC)cc2)c2ccc(OC)cc2)cc1,inactive,
Nc1ccc([N+](=O)[O-])cc1O,,-0.494% (inactive)
O=C1NS(=O)(=O)c2ccccc21,inactive,
CCCCNC(=O)NS(=O)(=O)c1ccc(C)cc1,inactive,
Nc1c(N=Nc2ccc(-c3ccc(N=Nc4cc(S(=O)(=O)O)c5ccccc5c4N)cc3)cc2)cc(S(=O)(=O)O)c2ccccc12,inactive,
O=C(Nc1ncc([N+](=O)[O-])s1)c1cccs1,,-0.774% [at 46 µM] (inactive)
CC(O)(P(=O)(O)O)P(=O)(O)O,inactive,
CC1(C)O[C@@H]2C[C@H]3[C@@H]4CCC5=CC(=O)C=C[C@]5(C)[C@@]4(F)[C@@H](O)C[C@]3(C)[C@]2(C(=O)CO)O1,inactive,
CC(=O)Nc1c(I)c(NC(C)=O)c(I)c(C(=O)O)c1I,inactive,
NC1CCCCC1,inactive,
Cc1ncc([N+](=O)[O-])n1CCO,inactive,
Cc1cccc(C)c1,inactive,
CCOC(N)=O,inactive,
O=C1OC2(c3ccccc31)c1cc(Br)c(O)c(Br)c1Oc1c2cc(Br)c(O)c1Br,4.47 µM [fluorescent] (active) and 3.55 µM [fluorescent] (active),
Cc1ccc(S(=O)(=O)O)cc1,inactive,
CC/C(=C(\c1ccccc1)c1ccc(OCCN(C)C)cc1)c1ccccc1,inactive,
CC(=O)C(=O)O,inactive,
C=C(C)C(=O)OCC(C)O (centres undefined),inactive,
COc1ccc2c(c1)c(CC(=O)O)c(C)n2C(=O)c1ccc(Cl)cc1,inactive,
C/C=C/C=C/C(=O)O,inactive,
Oc1ccccc1,inactive,
Nc1ccc(O)c([N+](=O)[O-])c1,,-0.588% (inactive)
CN1CCC[C@H]1c1cccnc1,inactive,
CCN(CC)C(=O)c1cccc(C)c1,inactive,
COc1ccc(CN(CCN(C)C)c2ccccn2)cc1,inactive,
O=S1(=O)OC(c2ccc(O)cc2)(c2ccc(O)cc2)c2ccccc21,inactive,

# Assay: qHTS assay to test for compound auto fluorescence at 590 nm (red) in HepG2 cell free culture (AID 720684); note: potency is the fitted concentration of half-maximal effect
# Conditions: cell-free medium autofluorescence, red 540/590 nm; series mostly up to 91.3 µM; fluorescence, % of Rose Bengal: at the top concentration
# Method in brief: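 Ex 540 / Em 590 nm read of compound in cell-free MEM (10% FBS). Rose Bengal sodium reference.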
SMILES,Potency,"fluorescence, % of Rose Bengal"
O=C(O)CC(O)C(=O)O (centres undefined),inactive,
CCCCCCCCCCCC[N+](C)(C)Cc1ccccc1,inactive,
O=C(Nc1ncc([N+](=O)[O-])s1)c1cccs1,,0.0702% [at 46 µM] (inactive)
CC(O)(P(=O)(O)O)P(=O)(O)O,inactive,
CC1(C)O[C@@H]2C[C@H]3[C@@H]4CCC5=CC(=O)C=C[C@]5(C)[C@@]4(F)[C@@H](O)C[C@]3(C)[C@]2(C(=O)CO)O1,inactive,
NC1CCCCC1,inactive,
CCOC(N)=O,inactive,
O=C1OC2(c3ccccc31)c1cc(Br)c(O)c(Br)c1Oc1c2cc(Br)c(O)c1Br,3.16 µM [fluorescent] (active) and 2.82 µM [fluorescent] (active) and 2.51 µM [fluorescent] (active),
Cc1ccc(S(=O)(=O)O)cc1,inactive,
COc1ccc2c(c1)c(CC(=O)O)c(C)n2C(=O)c1ccc(Cl)cc1,inactive,
Oc1ccccc1,inactive,

# Assay: qHTS assay to test for compound auto fluorescence at 460 nm (blue) in HepG2 cell free culture (AID 720685)
# Conditions: Cell-free culture medium, blue autofluorescence 405/460 nm; series mostly up to 91.3 µM; fluorescence, % of fluorescent control: at the top concentration
# Method in brief: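 Cell-free plates of MEM plus 10% FBS received 23 nL compound or DMSO vehicle; blue-channel (405/460 nm) intensity scored against triamterene as reference fluorophore.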
SMILES,Potency,"fluorescence, % of fluorescent control"
Cc1cn([C@H]2C=C[C@@H](CO)O2)c(=O)[nH]c1=O,inactive,
O=C(O)CC(O)C(=O)O (centres undefined),inactive,
CCCCCCCCCCCC[N+](C)(C)Cc1ccccc1,inactive,
COc1ccc(C(Cl)=C(c2ccc(OC)cc2)c2ccc(OC)cc2)cc1,inactive,
Nc1ccc([N+](=O)[O-])cc1O,,-0.667% (inactive)
O=C1NS(=O)(=O)c2ccccc21,inactive,
CCCCNC(=O)NS(=O)(=O)c1ccc(C)cc1,inactive,
Nc1c(N=Nc2ccc(-c3ccc(N=Nc4cc(S(=O)(=O)O)c5ccccc5c4N)cc3)cc2)cc(S(=O)(=O)O)c2ccccc12,inactive,
O=C(Nc1ncc([N+](=O)[O-])s1)c1cccs1,,0.362% [at 46 µM] (inactive)
CC(O)(P(=O)(O)O)P(=O)(O)O,inactive,
CC1(C)O[C@@H]2C[C@H]3[C@@H]4CCC5=CC(=O)C=C[C@]5(C)[C@@]4(F)[C@@H](O)C[C@]3(C)[C@]2(C(=O)CO)O1,inactive,
CC(=O)Nc1c(I)c(NC(C)=O)c(I)c(C(=O)O)c1I,inactive,
NC1CCCCC1,inactive,
Cc1ncc([N+](=O)[O-])n1CCO,inactive,
Cc1cccc(C)c1,inactive,
CCOC(N)=O,inactive,
O=C1OC2(c3ccccc31)c1cc(Br)c(O)c(Br)c1Oc1c2cc(Br)c(O)c1Br,inactive,
Cc1ccc(S(=O)(=O)O)cc1,inactive,
CC/C(=C(\c1ccccc1)c1ccc(OCCN(C)C)cc1)c1ccccc1,inactive,
CC(=O)C(=O)O,inactive,
C=C(C)C(=O)OCC(C)O (centres undefined),inactive,
COc1ccc2c(c1)c(CC(=O)O)c(C)n2C(=O)c1ccc(Cl)cc1,inactive,
C/C=C/C=C/C(=O)O,inactive,
Oc1ccccc1,inactive,
Nc1ccc(O)c([N+](=O)[O-])c1,,-0.464% (inactive)
CN1CCC[C@H]1c1cccnc1,inactive,
CCN(CC)C(=O)c1cccc(C)c1,inactive,
COc1ccc(CN(CCN(C)C)c2ccccn2)cc1,inactive,
O=S1(=O)OC(c2ccc(O)cc2)(c2ccc(O)cc2)c2ccccc21,inactive,
